# PubChem BioAssay (NCI)
# Several values for one entry are separate records, joined by “and”; a condition that tells them apart may be missing. Equal entries are not always repeated. This is part of a sample that, as a whole, favours compounds with a hit. Of some 83,000 tested, about 20% had one in any assay.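 Results are percent growth after 48 hours of single-concentration exposure. 100 means growth as in untreated cells, lower positive values show inhibition; negative values down to -100 show cell death.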 Activity calls are given as the source filed them. Rule for the calls: active = growth percent below 10; inactive = the rest.
# Key:
# Assay in all cases: NCI-60 one-dose screen, 48 h (100 = growth as untreated, 0 = no growth, -100 = all killed)
# Conditions in all cases: 10 µM unless noted
# HCT-15 colon = test system: HCT-15 colon
# HT29 colon = test system: HT29 colon
# SNB-75 CNS = test system: SNB-75 CNS
# SNB-19 CNS = test system: SNB-19 CNS
# U251 CNS = test system: U251 CNS
# PC-3 prostate = test system: PC-3 prostate
# UACC-62 melanoma = test system: UACC-62 melanoma
# LOX IMVI melanoma = test system: LOX IMVI melanoma
# SK-MEL-28 melanoma = test system: SK-MEL-28 melanoma
# SK-MEL-2 melanoma = test system: SK-MEL-2 melanoma
# EKVX NSCLC = test system: EKVX NSCLC
# SN12C renal = test system: SN12C renal
# UO-31 renal = test system: UO-31 renal
# TK-10 renal = test system: TK-10 renal
# ACHN renal = test system: ACHN renal
# CAKI-1 renal = test system: CAKI-1 renal
# A498 renal = test system: A498 renal
# HL-60(TB) leukemia = test system: HL-60(TB) leukemia
# CCRF-CEM leukemia = test system: CCRF-CEM leukemia
# SK-MEL-5 melanoma = test system: SK-MEL-5 melanoma
SMILES,growth (HCT-15 colon),growth (HT29 colon),growth (SNB-75 CNS),growth (SNB-19 CNS),growth (U251 CNS),growth (PC-3 prostate),growth (UACC-62 melanoma),growth (LOX IMVI melanoma),growth (SK-MEL-28 melanoma),growth (SK-MEL-2 melanoma),growth (EKVX NSCLC),growth (SN12C renal),growth (UO-31 renal),growth (TK-10 renal),growth (ACHN renal),growth (CAKI-1 renal),growth (A498 renal),growth (HL-60(TB) leukemia),growth (CCRF-CEM leukemia),growth (SK-MEL-5 melanoma)
Cc1cc(C(C)(C)C)ccc1O,109% (inactive),106% (inactive),102% (inactive),111% (inactive),94.2% (inactive),93.6% (inactive),109% (inactive),94.9% (inactive),110% (inactive),110% (inactive),112% (inactive),114% (inactive),86.9% (inactive),108% (inactive),112% (inactive),101% (inactive),96% (inactive),96.9% (inactive),106% (inactive),
NC(=O)c1c(Br)c(Br)c(Br)c(Br)c1C(=O)O (tested in a mixture with another compound),92.8% (inactive) and 106% (inactive),106% (inactive) and 103% (inactive),115% (inactive) and 95.8% (inactive),96.6% (inactive) and 104% (inactive),95.4% (inactive) and 96.2% (inactive),90.8% (inactive) and 86.6% (inactive),83.7% (inactive) and 104% (inactive),31.8% (inactive) and 101% (inactive),110% (inactive) and 108% (inactive),101% (inactive) and 113% (inactive),108% (inactive) and 99.9% (inactive),87.8% (inactive) and 93.3% (inactive),72.4% (inactive) and 51.5% (inactive),122% (inactive) and 123% (inactive),92.7% (inactive) and 101% (inactive),92.8% (inactive) and 97.5% (inactive),113% (inactive),85% (inactive) and 68.2% (inactive),35.5% (inactive) and 79.4% (inactive),
COc1ccc(CN)cc1OC,103% (inactive) and 100% (inactive),107% (inactive),113% (inactive) and 93.3% (inactive),104% (inactive) and 103% (inactive),112% (inactive) and 97.6% (inactive),106% (inactive) and 93.5% (inactive),,98.2% (inactive) and 94.2% (inactive),110% (inactive) and 116% (inactive),112% (inactive),121% (inactive),98.7% (inactive) and 98.1% (inactive),96.8% (inactive) and 82.6% (inactive),127% (inactive) and 115% (inactive),103% (inactive) and 95.9% (inactive),101% (inactive),124% (inactive) and 85% (inactive),98% (inactive),116% (inactive) and 97.7% (inactive),
CCC(=O)C(CC(C)[N+](C)(C)C)(c1ccccc1)c1ccccc1 (configuration not stated),97.6% (inactive),108% (inactive),93.8% (inactive),96.8% (inactive),97.9% (inactive),103% (inactive),,96.7% (inactive),106% (inactive),104% (inactive),,,95.9% (inactive),98.1% (inactive),102% (inactive),95.4% (inactive),111% (inactive),109% (inactive),114% (inactive),
O=C(O)C(Br)CBr (configuration not stated),90.8% (inactive),97.6% (inactive),89.5% (inactive),107% (inactive),97% (inactive),94.3% (inactive),,94.3% (inactive),110% (inactive),85.1% (inactive),,98% (inactive),89.4% (inactive),,97.4% (inactive),101% (inactive),107% (inactive),,96.3% (inactive),
Cc1cc2c(cc1-c1ccnc(/C=C/C(=O)O)c1)C(C)(C)CCC2(C)C,86.1% (inactive),97.9% (inactive),80.3% (inactive),90.7% (inactive),84.1% (inactive),86.8% (inactive),72.2% (inactive),46.9% (inactive),92.9% (inactive),93.9% (inactive),86.1% (inactive),88% (inactive),62.1% (inactive),115% (inactive),81.6% (inactive),91.8% (inactive),73.7% (inactive),59.2% (inactive),95.7% (inactive),
CCCC[C@H]1C(=O)O[C@H](C)[C@H](NC(=O)c2cccc(NC=O)c2O)C(=O)O[C@@H](C)[C@@H]1OC(=O)CC(C)C,39.9% (inactive),49.5% (inactive),56.8% (inactive),44.4% (inactive),42.9% (inactive),32.9% (inactive),34% (inactive),32.9% (inactive),83.9% (inactive),93.4% (inactive),57.7% (inactive),59.6% (inactive),57.3% (inactive),49.8% (inactive),56.6% (inactive),34.5% (inactive),,37% (inactive),28.7% (inactive),
O=C1C=C(N2CC2)c2ccccc2C1=O,79.6% (inactive),73.4% (inactive),90.2% (inactive),82.7% (inactive),65.3% (inactive),44.3% (inactive),97.8% (inactive),39% (inactive),111% (inactive),90.7% (inactive),114% (inactive),51.2% (inactive),53.9% (inactive),118% (inactive),21% (inactive),32.3% (inactive),102% (inactive),8.35% (active),-11.5% (active),
COC(=O)CCP(CCC(=O)OC)c1ccccc1,106% (inactive),106% (inactive),89.5% (inactive),119% (inactive),99.3% (inactive),99.9% (inactive),97.9% (inactive),100% (inactive),103% (inactive),110% (inactive),93.9% (inactive),99.5% (inactive),91.4% (inactive),109% (inactive),108% (inactive),94.6% (inactive),123% (inactive),,109% (inactive),
CN(C)c1ccc(C=C2C(=O)NC(=O)NC2=O)cc1,102% (inactive),113% (inactive),92% (inactive),99.6% (inactive),97% (inactive),105% (inactive),94.5% (inactive),85.8% (inactive),92.5% (inactive),105% (inactive),92.4% (inactive),77.5% (inactive),92.9% (inactive),109% (inactive),89.3% (inactive),78.9% (inactive),58.2% (inactive),102% (inactive),115% (inactive),
C#Cc1cccc(Nc2nc(Cl)nc3cc(NC(=O)CF)ccc23)c1,35.4% (inactive),16.1% (inactive),61.2% (inactive),89% (inactive),79.3% (inactive),57.8% (inactive),72.9% (inactive),65.2% (inactive),73.2% (inactive),66% (inactive),71.4% (inactive),91.9% (inactive),74% (inactive),85.7% (inactive),,55.8% (inactive),87.4% (inactive),90.3% (inactive),93.4% (inactive),
CCC(=O)C(CC(C)N1CCCCCC1)(c1ccccc1)c1ccccc1 (configuration not stated),87.2% (inactive),67.1% (inactive),115% (inactive),95.2% (inactive),100% (inactive),89.2% (inactive),94.4% (inactive),103% (inactive),94.7% (inactive),103% (inactive),90.8% (inactive),97.8% (inactive),67.3% (inactive),84% (inactive),97.6% (inactive),79% (inactive),84.5% (inactive),95.5% (inactive),96.1% (inactive),
C=C[Se]CC(=O)/C=C/c1ccccc1,96.3% (inactive),80.7% (inactive),49.4% (inactive),31.3% (inactive),26.4% (inactive),29.1% (inactive),92.4% (inactive),93.9% (inactive),96.1% (inactive),99.9% (inactive),70.4% (inactive),73.6% (inactive),39.4% (inactive),103% (inactive),95.5% (inactive),106% (inactive),65.3% (inactive),,47.4% (inactive),
OCCNC1CCCCC1,98.7% (inactive),109% (inactive),96.3% (inactive),105% (inactive),106% (inactive),103% (inactive),97.2% (inactive),104% (inactive),104% (inactive),104% (inactive),97.9% (inactive),,,106% (inactive),102% (inactive),102% (inactive),93.4% (inactive),100% (inactive),103% (inactive),
CCCCCCCCCCCCCCCC[N+](C)(C)Cc1ccccc1,64% (inactive) and 42% (inactive),-43.6% (active) and -81% (active),-21.6% (active) and -70.3% (active),-40.3% (active),-16% (active) and -94.9% (active),-34.9% (active) and -44.1% (active),-26% (active) and -74.5% (active),-79% (active) and -97.1% (active),-27.7% (active) and -58.1% (active),25.2% (inactive) and -69% (active),15.8% (inactive) and -27.6% (active),,54.3% (inactive) and 51% (inactive),8.74% (active) and -73.5% (active),55.1% (inactive) and 23.4% (inactive),84.4% (inactive) and 50.6% (inactive),36.2% (inactive) and 38.2% (inactive),,-22% (active) and -30.1% (active),
COCC1OC2OC3C(COC)OC(OC4C(COC)OC(OC5C(COC)OC(OC6C(COC)OC(OC7C(COC)OC(OC8C(COC)OC(OC1C(O)C2O)C(O)C8O)C(O)C7O)C(O)C6O)C(O)C5O)C(O)C4O)C(O)C3O (configuration not stated) (tested in a mixture with another compound),103% (inactive),109% (inactive),86.1% (inactive),110% (inactive),105% (inactive),,107% (inactive),102% (inactive),112% (inactive),65.7% (inactive),105% (inactive),97.6% (inactive),97.3% (inactive),146% (inactive),107% (inactive),102% (inactive),111% (inactive),132% (inactive),,103% (inactive)
